Assay outcomes deposited in PubChem by National Center for Advancing Translational Sciences (NCATS).
NPSR antag = qHTS Assay for Antagonists of the Neuropeptide S Receptor: cAMP Signal Transduction. Potency, µM (highest dose often 38.3 µM), for inactives: at the top dose activity change, negative = inhibition, hits mostly inhibitors. 220,000 tested, 1% active. CHO-NPSR cells, cAMP TR-FRET, antagonist mode; further: potency means the concentration at half of the fitted maximal effect; nearly all actives have a fitted effect of over 50% in size
IMPase Li inh = qHTS Assay for Identifying the Cell-Membrane Permeable IMPase Inhibitors: Potentiation with Lithium; CHO-M1 cells, IP1 TR-FRET (IP-One), carbachol + lithium; 210,000 tested, 0.35% active; Potency, µM (top dose mostly 59.4 µM), for the others: top-dose activity, negative = IMPase inhibition, usual class: inhibitors;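 further: IP1 builds up when IMPase is blocked and the TR-FRET signal falls; potency means the concentration at half of the fitted maximal effect; plate controls were basal vehicle for no effect and high inhibitor control for full effect; nearly all actives have a fitted effect of over 50% in size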
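Concentration–response in CHO-M1 cells, lithium-potentiated; 30 min at 37C. IP1 detected by competitive TR-FRET after 10 min lysis at RT. Hill-fitted AC50.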
ALDH1A1 block = qHTS Assay for Inhibitors of Aldehyde Dehydrogenase 1 (ALDH1A1); Potency, µM (highest dose often 75.3 µM), without a hit: at the highest dose activity, negative = inhibition, usual class: inhibitors; AID 1030, 2008; 220,000 tested, 7.3% active; Purified ALDH1A1, NADH fluorescence, propionaldehyde substrate; Aldehyde dehydrogenase 1A1 (Homo sapiens), P00352; active means well fitted inhibition curve with a large enough effect, not every such curve was filed as active; inconclusive means small, poorly fitted or top-dose-only effect, or another doubt; inactive means no such curve, though single readings can be large or run the other way;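 further: potency means the concentration at half of the fitted maximal effect; plate controls were no enzyme wells and a reference inhibitor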
Target sequence (P00352 whole entry, looked up): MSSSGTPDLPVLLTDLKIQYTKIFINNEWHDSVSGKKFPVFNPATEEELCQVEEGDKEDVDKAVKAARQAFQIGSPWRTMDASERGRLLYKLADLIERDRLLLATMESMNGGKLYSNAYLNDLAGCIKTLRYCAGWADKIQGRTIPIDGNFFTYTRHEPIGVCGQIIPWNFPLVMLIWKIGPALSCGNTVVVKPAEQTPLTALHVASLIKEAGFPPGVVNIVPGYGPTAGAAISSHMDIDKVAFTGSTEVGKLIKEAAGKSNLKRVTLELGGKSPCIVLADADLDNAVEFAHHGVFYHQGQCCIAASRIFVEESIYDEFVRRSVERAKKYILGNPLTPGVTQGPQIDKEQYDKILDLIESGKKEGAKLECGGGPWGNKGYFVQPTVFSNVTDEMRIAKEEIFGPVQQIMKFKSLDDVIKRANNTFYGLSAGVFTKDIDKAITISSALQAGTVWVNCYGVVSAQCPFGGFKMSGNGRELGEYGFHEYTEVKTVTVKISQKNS
IMPase cell inh = qHTS Assay for Identifying the Cell-Membrane Permeable IMPase Inhibitors; 120,000 tested, under 10 active; inhibition (IP1 accumulation), % at 46.1 µM; CHO-M1 cells, IP1 accumulation, HTRF TR-FRET ratio; Inositol monophosphatase 1 (Rattus norvegicus), P97697; active means well fitted curve in the direction sought with a large enough effect in the signal ratio, not every such curve was filed as active; inconclusive means small, poorly fitted or top-dose-only effect, or a change in a side signal; inactive means no such curve, though single readings can be large or run the other way; the % refers to the signal ratio;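 further: cells stimulated with carbachol in lithium chloride buffer; plate controls were DMSO basal wells for no effect and reference inhibitor wells for full effect; higher means more IMPase inhibition seen as more IP1 and lower FRET ratio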
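Carbachol-driven Gq signalling in CHO-M1 cells (2000/well) generates IP1. Compounds that block IMPase raise IP1 and so reduce the FRET signal from Eu-anti-IP1 and d2-IP1 after a 10 min room-temperature lysis.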
ALOX12 inhib = qHTS Assay for Inhibitors of 12-hLO (12-human lipoxygenase); Polyunsaturated fatty acid lipoxygenase ALOX12 (Homo sapiens), P18054; purified 12-hLO, xylenol orange hydroperoxide absorbance; Potency, µM (titrated, usually from 57.1 µM), for inactives: at the top dose activity change, negative = inhibition, most hits filed as inhibitors; 150,000 tested, 0.12% active; further: potency means the concentration at half of the fitted maximal effect; nearly all actives have a fitted effect of over 55% in size
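Purified human 12hLO (150 nM), preincubated 15 min with compound, then 40 uM arachidonic acid for 30 min, room temperature, Hepes pH 7.0 with 0.01% Triton X-100. Hydroperoxide detected by ferrous iron/xylenol orange; 573/405 nm absorbance ratio gives reaction progress.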
HPGD inh = qHTS Assay for Inhibitors of HPGD (15-Hydroxyprostaglandin Dehydrogenase) | 15-hydroxyprostaglandin dehydrogenase [NAD(+)] (Homo sapiens), P15428 | purified HPGD, NADH fluorescence kinetic, PGE2 substrate | Potency, µM, inactives show at the highest dose activity change, negative = inhibition, usual class: inhibitors | 150,000 tested, 4.3% active | AID 894, 2007; active means well fitted inhibition curve with a large enough effect, not every such curve was filed as active; inconclusive means small, poorly fitted or top-dose-only effect, or another doubt; inactive means no such curve, though single readings can be large or run the other way; further: potency means the concentration at half of the fitted maximal effect
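NADH formation kinetics: reaction with 30 uM PGE2 and 1 mM NAD+ (final), 20 nM enzyme, Tris-HCl pH 8 with Tween 20, after 15 min compound preincubation at room temperature. Fluorescence change, last versus first of five reads.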
Active calls of the source: *; ? = inconclusive; · = no result given; [ ] = dose if it differs, or a comment. In the library only some 8.9% were active in any assay of this set; here they are far more common. Unless noted, the call rests on the fitted dose curve; in most records, active means well fitted curve in the direction sought with a large enough effect; inconclusive means small, poorly fitted or top-dose-only effect, or another doubt; inactive means no such curve, though single readings can be large; an effect the other way counts as inactive or inconclusive. Unless noted, on the % scale 0 is the no-effect control and ±100 the full control effect.

SMILES | NPSR antag | IMPase Li inh | ALDH1A1 block | IMPase cell inh | ALOX12 inhib | HPGD inh
CCN(Cc1ccncc1)Cc1c(O)ccc2cc(Br)ccc12 | -34% | -27% | 0.56µM* | · | · | ·
COc1cc(CN(C2CCCCC2)S(=O)(=O)c2ccc(S(=O)(=O)N(C)C3CCCCC3)cc2)cc(OC)c1OC | 1% | -9% | ? | · | 3% | -6%
Cc1oc(-c2ccccc2)nc1CS(=O)CC(=O)N1CCc2ccccc2C1 (stereo unspecified) | -12%[46.1 µM] | -9%[38.3 µM] | 25µM* | 2 | 7% | ?
COc1ccc(-c2csc(NC(=S)NC(=O)c3cccs3)n2)cc1OC | -34% | 20% | 11µM* | · | · | ·
COCCNc1cc(C)c(C#N)c2nc3ccccc3n12 | -11%[46.1 µM] | -34%[38.3 µM] | ? | -24 | -5% | ?
N#CC1=C(N2CCOCC2)/C(=C\c2ccccc2)CC1 | -5% | -5% | ? | -4 | 1% | -19%
CN(CC(=O)Nc1sc2c(c1C#N)CCCCC2)Cc1nc2ccccc2c(=O)[nH]1 | -13% | 23% | ? | · | · | ·
O=C(NCCC1=CCCCC1)c1ccc(Br)o1 | 4%[46.1 µM] | 26%[38.3 µM] | 3.5µM* | 0 | -7% | -17%
CC(C)(C)C(=O)CSc1nnc(-c2cccs2)n1CC1CCCO1 (stereo unspecified) | -17%[46.1 µM] | 40%[38.3 µM] | -5% | 1 | 2% | -9%
CCC1=C/C(=C/N(C)c2ccccc2)C(=O)S1 | -10%[46.1 µM] | 3%[38.3 µM] | 25µM* | 4 | -9% | 22µM*
O=C(Nc1cccc(F)c1)c1ccccc1 | 1%[46.1 µM] | -11%[38.3 µM] | 2% | 5 | 9% | 32µM*
Cc1ccc(CNC(=O)CSc2c3c(nc4cc(Cl)ccc24)CCCC3)o1 | ? | 22%[38.3 µM] | 20µM* | -19 | -9% | ?
Cc1ccc(O)c(NC2=C(Cl)C(=O)N(Cc3ccccc3)C2=O)c1 | -35% | 22% | 2.8µM* | · | · | ·
COc1cccc(C(=O)OC2CCN(C)CC2)c1 | -4% | 9% | 15% | · | · | ·
Cc1noc(C)c1C(=O)Nc1sc2c(c1C(N)=O)CCCCC2 | 3%[46.1 µM] | 13%[38.3 µM] | 7.9µM* | 7 | -6% | ?
COc1ccc(/C=N/n2c(=O)[nH]c3c([nH]c4ccc(F)cc43)c2=O)cc1CN1CCCCC1 | 3% | · | 2% | · | · | ·
O=C(NNC(=O)c1cccc(S(=O)(=O)N2CCc3ccccc32)c1)c1ccccc1 | 3% | 14% | -3% | · | · | ·
COc1ccc2ccccc2c1/C=N/O | 4%[46.1 µM] | -2%[38.3 µM] | -3% | 3 | 2% | 7.1µM*
O=C(CN(c1cccc(C(F)(F)F)c1)S(=O)(=O)c1ccc(Cl)c([N+](=O)[O-])c1)NCc1ccccc1 | ? | 24% | -11% | · | 0% | -8%
COC(=O)c1ccc(C2/C(=C(\O)c3ccc4c(c3)OCCO4)C(=O)C(=O)N2CCCN(C)C)cc1 (stereo unspecified) | -3%[46.1 µM] | · | -5% | -2 | -2% | ·
CCOC(=O)C1=C(CBr)NC(=O)NC1C (stereo unspecified) | 8% | -1% | 14µM* | · | · | ·
COC(=O)c1ccc(-c2noc(CN(C)CCC3CCCCO3)n2)cc1 (stereo unspecified) | ? | 28% | 8.9µM* | · | · | ·
C#CCN1C(=O)C(O)(CC(=O)c2cccc(OC)c2)c2ccccc21 (stereo unspecified) | -4%[46.1 µM] | 13%[38.3 µM] | 1.6µM* | 6 | -6% | -10%
Cc1nc2c([nH]c3ccccc32)c(=O)n1N | 4% | -1% | 5% | · | · | ·
CC(NC(=O)CCl)c1ccc(Cl)c(Cl)c1 (stereo unspecified) | 15%[46.1 µM] | 21%[38.3 µM] | 10µM* | 0 | -2% | 1%
